# Experimental data from PubChem BioAssay.
# Several values for one entry are separate records, joined by “and”; a condition that tells them apart may be missing. Equal values may be shown once.
# Assay: growth inhibition, single agents and combos, HD-MB03, cell-based, BGB or cisplatin IC20 combos, synergistic combos for chromothripsis tumors (AID 1671455);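 note: 0% = vehicle DMSO and 100% = high DMSO as cytotoxic control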
# Conditions: HD-MB03 medulloblastoma cells, measured here: combo with BGB at IC20, at 0.5 µM, stronger effect = higher value
row,SMILES,inhibition
1,O=C(O)P(=O)(O)O,-16%
2,C[C@H]1COc2c(C3(N)CC3)c(F)cc3c(=O)c(C(=O)O)cn1c23,-6%
3,Nc1nc2c(ncn2CCC(CO)CO)c(=O)[nH]1,-13.9% and 7.53%
4,CN(C)/N=N/c1nc[nH]c1C(N)=O,4.98% and -8.86%
5,CC1CCc2cc(F)cc3c(=O)c(C(=O)O)cn1c23 (configuration not stated),-11.9% and -3.2%
6,CCN1CCN(c2cc3c(cc2F)c(=O)c(C(=O)O)cn3C2CC2)CC1,-3.92%

# Same assay, conditions: HD-MB03 medulloblastoma cells, measured here: combo with cisplatin at IC20, at 0.5 µM, stronger effect = higher value
row,SMILES,inhibition
1,O=C(O)P(=O)(O)O,-17.1%
2,C[C@H]1COc2c(C3(N)CC3)c(F)cc3c(=O)c(C(=O)O)cn1c23,-11.8%
3,Nc1nc2c(ncn2CCC(CO)CO)c(=O)[nH]1,-2.89% and -3%
4,CN(C)/N=N/c1nc[nH]c1C(N)=O,-6.17% and -0.723%
5,CC1CCc2cc(F)cc3c(=O)c(C(=O)O)cn1c23 (configuration not stated),7.79% and 0.674%
6,CCN1CCN(c2cc3c(cc2F)c(=O)c(C(=O)O)cn3C2CC2)CC1,-4.26%
